Inconclusive results are not listed. Entries that show only a call come without a potency. Activity calls are given as the source filed them. The call rests on the fitted dose curve; in most records, active means well fitted inhibition curve with a large enough effect; inconclusive means small, poorly fitted or top-dose-only effect; inactive means flat fitted curve, though single readings scatter.

Consider 32 molecules from PubChem BioAssay (NCATS).
Further: nearly all actives have a fitted effect of over 65% in size.

Sequence of Phospholipid hydroperoxide glutathione peroxidase GPX4 (Homo sapiens) (P36969 whole entry, looked up): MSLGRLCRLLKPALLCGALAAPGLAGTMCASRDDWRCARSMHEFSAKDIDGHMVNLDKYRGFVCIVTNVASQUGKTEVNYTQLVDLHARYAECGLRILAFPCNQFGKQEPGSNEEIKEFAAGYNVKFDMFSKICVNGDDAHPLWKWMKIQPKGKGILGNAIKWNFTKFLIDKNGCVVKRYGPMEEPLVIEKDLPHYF
Sequence of Glutathione peroxidase 1 (Homo sapiens) (P07203 whole entry, looked up): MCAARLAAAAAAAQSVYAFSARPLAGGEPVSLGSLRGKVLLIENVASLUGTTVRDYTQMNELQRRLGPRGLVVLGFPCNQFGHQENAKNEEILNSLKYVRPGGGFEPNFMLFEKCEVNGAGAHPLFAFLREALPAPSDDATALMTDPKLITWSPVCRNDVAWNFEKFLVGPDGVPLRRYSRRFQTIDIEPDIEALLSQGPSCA

The target in the first assay is Glutathione peroxidase 1 (Homo sapiens) (UniProt P07203). Put plainly: Primary qHTS Assay for Inhibitors of Recombinant Selenoprotein Glutathione Peroxidase 1 (GPX1) (AID 1845191). Further: potency means the concentration at half of the fitted maximal effect. The settings on record: recombinant GPX1, GR-coupled NADPH fluorescence, 15 min; series mostly up to 48.8 µM. The essentials:
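GR-coupled assay: compounds preincubated 30 min at room temperature with GPX1, then reaction started with CHP; final 10 nM GPX1, 1 mM GSH, 0.5 mM CHP, 0.5 mM NADPH, 100 nM GR, 0.01% BSA, pH 7.5 Tris buffer. NADPH fluorescence (340/450 nm) read at 0 and 15 min.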
For orientation: In qHTS, concentration-response curves come from the screen itself.
Turning to `CC(C)NC[C@H](O)c1ccc(O)c(O)c1`, the Potency result was “inactive”.
Regarding `CCCCCCCCCCCCOS(=O)(=O)O`, the Potency entry is “inactive”.
For the molecule `CCN(CC)CCNC(=O)c1c(C)[nH]c(/C=C2\C(=O)Nc3ccc(F)cc32)c1C`, the Potency entry was “inactive”.
Turning to `CCN(CC)CCOC(=O)C1(C2CCCCC2)CCCCC1`, the Potency result was “inactive”.
For `COCCOC(=O)C1=C(C)NC(C)=C(C(=O)OC/C=C/c2ccccc2)C1c1cccc([N+](=O)[O-])c1` (configuration not stated), the Potency entry was “inactive”.
Turning to `CCCCc1ncc(/C=C(\Cc2cccs2)C(=O)O)n1Cc1ccc(C(=O)O)cc1`, the Potency result is “inactive”.
Still for that read-out and setting: under `CC1=C(CC(=O)O)c2cc(F)ccc2/C1=C\c1ccc(S(C)=O)cc1` (configuration not stated) stands “inactive”; under `CC(C)(C(=O)O)c1ccc(C(O)CCCN2CCC(C(O)(c3ccccc3)c3ccccc3)CC2)cc1` (configuration not stated), “inactive”; under `CC(C(O)c1ccc(O)cc1)N1CCC(Cc2ccccc2)CC1` (configuration not stated), “inactive”.
`CN1CCN(C2Cc3ccccc3Sc3ccc(Cl)cc32)CC1` (configuration not stated): the Potency result was “inactive”.
For `C[C@@H](O)[C@H](N)C(=O)O`, the Potency result is “inactive”.
For `CCN(CC)CCCC(C)Nc1c2ccc(Cl)cc2nc2ccc(OC)cc12` (configuration not stated), the Potency result is “inactive”.
Same read-out and setting: in the case of `CC(=O)O[C@@]12CO[C@@H]1C[C@H](O)[C@@]1(C)C(=O)[C@H](O)C3=C(C)[C@@H](OC(=O)[C@H](O)[C@@H](NC(=O)OC(C)(C)C)c4ccccc4)C[C@@](O)([C@@H](OC(=O)c4ccccc4)[C@H]21)C3(C)C` it was “inactive”; in that of `CN(C)CCCN1c2ccccc2Sc2ccc(Cl)cc21`, “inactive”; in that of `CN1CCC[C@@H]1Cc1c[nH]c2ccc(CCS(=O)(=O)c3ccccc3)cc12`, “inactive”.
For `O=C1NC(=O)[C@@]2(CCOc3ccc(F)cc32)N1`, the Potency result was “inactive”.
Same read-out and setting: in the case of `CNC(=O)Oc1ccc2c(c1)[C@]1(C)CCN(C)[C@@H]1N2C` it was “inactive”; in that of `CC(C)c1c(C(=O)Nc2ccccc2)c(-c2ccccc2)c(-c2ccc(F)cc2)n1CC[C@@H](O)C[C@@H](O)CC(=O)O`, “inactive”; in that of `CO/N=C(\C(=O)N[C@@H]1C(=O)N2C(C(=O)O)=C(CSc3nc(=O)c(O)nn3C)CS[C@H]12)c1csc(N)n1`, 9.04 µM (active).
In the case of `C[C@]12CC[C@@H]3c4ccc(O)cc4CC[C@H]3[C@@H]1CCC2=O`, the Potency entry was “inactive”.
As for `N[C@H]1C(O)O[C@H](CO)[C@@H](O)[C@@H]1O` (some centres not stated), the Potency entry is “inactive”.
For `C[C@]12C[C@H](O)[C@H]3[C@@H](CCC4=CC(=O)CC[C@@]43C)[C@@H]1CC[C@@H]2C(=O)CO`, the Potency entry is “inactive”.
On to `CCN(CC)CCNC(=O)c1cc(Cl)c(N)cc1OC`, for which the Potency result was “inactive”.
Take `CN(C)CCC=C1c2ccccc2CCc2ccccc21`: the Potency result is “inactive”.
As for `CNCCCC1c2ccccc2C=Cc2ccccc21`, the Potency result was “inactive”.
The same measure, in the same setting: under `CSc1ccc2c(c1)N(CCC1CCCCN1C)c1ccccc1S2` (configuration not stated) stands “inactive”; under `C[C@H](NC(CCc1ccccc1)C(=O)O)C(=O)N1CCC[C@H]1C(=O)O` (some centres not stated), “inactive”.
Turning to `O=C1N=C(O)CN1/N=C/c1ccc(-c2ccc([N+](=O)[O-])cc2)o1`, the Potency entry is “inactive”.
`CC1=C(/C=C/C(C)=C/C=C/C(C)=C/C(=O)O)C(C)(C)CCC1`: the Potency result is “inactive”.
Still for that read-out and setting: under `Cc1cc(N)c2ccccc2[n+]1CCCCCCCCCC[n+]1c(C)cc(N)c2ccccc21` stands “inactive”; under `COc1ccc(Cl)cc1C(=O)NCCc1ccc(S(=O)(=O)NC(=O)NC2CCCCC2)cc1`, “inactive”; under `NC(=O)c1ncn([C@@H]2O[C@H](CO)[C@@H](O)[C@H]2O)n1`, “inactive”.

A further assay has as its target Phospholipid hydroperoxide glutathione peroxidase GPX4 (Homo sapiens) (UniProt P36969). Description: Primary qHTS Assay for Inhibitors of Recombinant Selenoprotein Glutathione Peroxidase 4 (GPX4) (AID 1845192). The settings on record: recombinant GPX4, GR-coupled NADPH fluorescence, 15 min; series mostly up to 50 µM. Summed up: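 GR-coupled assay: recombinant GPX4 preincubated 30 min with compound at room temperature; final 200 nM GPX4, 1 mM GSH, 0.5 mM cumene hydroperoxide, 0.5 mM NADPH, 100 nM GR, 0.01% BSA, pH 7.5 Tris. NADPH fluorescence (340/450 nm) read at 0 and 15 min.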
For `CC(C)NC[C@H](O)c1ccc(O)c(O)c1`, the Potency result was “inactive”.
Regarding `CCCCCCCCCCCCOS(=O)(=O)O`, the Potency entry is “inactive”.
Regarding `CCN(CC)CCNC(=O)c1c(C)[nH]c(/C=C2\C(=O)Nc3ccc(F)cc32)c1C`, the Potency entry is “inactive”.
`CCN(CC)CCOC(=O)C1(C2CCCCC2)CCCCC1`: the Potency entry is “inactive”.
On to `COCCOC(=O)C1=C(C)NC(C)=C(C(=O)OC/C=C/c2ccccc2)C1c1cccc([N+](=O)[O-])c1` (configuration not stated), for which the Potency entry is “inactive”.
As to `CCCCc1ncc(/C=C(\Cc2cccs2)C(=O)O)n1Cc1ccc(C(=O)O)cc1`, the Potency entry is “inactive”.
Consider `CC1=C(CC(=O)O)c2cc(F)ccc2/C1=C\c1ccc(S(C)=O)cc1` (configuration not stated), for which the Potency entry is “inactive”.
Turning to `CC(C)(C(=O)O)c1ccc(C(O)CCCN2CCC(C(O)(c3ccccc3)c3ccccc3)CC2)cc1` (configuration not stated), the Potency entry is “inactive”.
Consider `CC(C(O)c1ccc(O)cc1)N1CCC(Cc2ccccc2)CC1` (configuration not stated), for which the Potency result was “inactive”.
As for `CN1CCN(C2Cc3ccccc3Sc3ccc(Cl)cc32)CC1` (configuration not stated), the Potency result is “inactive”.
Same read-out and setting: in the case of `C[C@@H](O)[C@H](N)C(=O)O` it was “inactive”; in that of `CCN(CC)CCCC(C)Nc1c2ccc(Cl)cc2nc2ccc(OC)cc12` (configuration not stated), “inactive”.
Regarding `CN(C)CCCN1c2ccccc2Sc2ccc(Cl)cc21`, the Potency result is “inactive”.
The same measure, in the same setting: in the case of `CN1CCC[C@@H]1Cc1c[nH]c2ccc(CCS(=O)(=O)c3ccccc3)cc12` it was “inactive”.
In the case of `O=C1NC(=O)[C@@]2(CCOc3ccc(F)cc32)N1`, the Potency entry is “inactive”.
Same read-out and setting: in the case of `CNC(=O)Oc1ccc2c(c1)[C@]1(C)CCN(C)[C@@H]1N2C` it was “inactive”; in that of `CC(C)c1c(C(=O)Nc2ccccc2)c(-c2ccccc2)c(-c2ccc(F)cc2)n1CC[C@@H](O)C[C@@H](O)CC(=O)O`, “inactive”.
Still for that read-out and setting: under `C[C@]12CC[C@@H]3c4ccc(O)cc4CC[C@H]3[C@@H]1CCC2=O` stands “inactive”.
With `N[C@H]1C(O)O[C@H](CO)[C@@H](O)[C@@H]1O` (some centres not stated), the Potency result is “inactive”.
For `C[C@]12C[C@H](O)[C@H]3[C@@H](CCC4=CC(=O)CC[C@@]43C)[C@@H]1CC[C@@H]2C(=O)CO`, the Potency entry was “inactive”.
With `CCN(CC)CCNC(=O)c1cc(Cl)c(N)cc1OC`, the Potency result is “inactive”.
The same measure, in the same setting: under `CN(C)CCC=C1c2ccccc2CCc2ccccc21` stands “inactive”.
The same measure, in the same setting: in the case of `CNCCCC1c2ccccc2C=Cc2ccccc21` it was “inactive”.
In the case of `CSc1ccc2c(c1)N(CCC1CCCCN1C)c1ccccc1S2` (configuration not stated), the Potency entry is “inactive”.
On to `C[C@H](NC(CCc1ccccc1)C(=O)O)C(=O)N1CCC[C@H]1C(=O)O` (some centres not stated), for which the Potency result is “inactive”.
For the molecule `O=C1N=C(O)CN1/N=C/c1ccc(-c2ccc([N+](=O)[O-])cc2)o1`, the Potency entry is “inactive”.
Regarding `CC1=C(/C=C/C(C)=C/C=C/C(C)=C/C(=O)O)C(C)(C)CCC1`, the Potency entry was “inactive”.
Consider `Cc1cc(N)c2ccccc2[n+]1CCCCCCCCCC[n+]1c(C)cc(N)c2ccccc21`, for which the Potency entry was “inactive”.
Turning to `COc1ccc(Cl)cc1C(=O)NCCc1ccc(S(=O)(=O)NC(=O)NC2CCCCC2)cc1`, the Potency result was “inactive”.
Consider `NC(=O)c1ncn([C@@H]2O[C@H](CO)[C@@H](O)[C@H]2O)n1`, for which the Potency result was “inactive”.
